# Measured values taken from the supplement of paper PMC3545927.
# The list shows a part of the results. The true hit rate is not given.
# Target: furin, P09958
# Assay: furin cleavage Z-score vs untreated control; higher = more cleavage, active = 3.5 or more, inactive = 1 or less, 8 variable residues between constant flanks
# Summary of the method: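 The cleavage Z-score is the log read count relative to furin-free reactions, lowess-adjusted and scaled by median absolute deviation. Counts came from sequencing DNA released from bead-bound 8-mer peptide–cDNA fusions after digestion with purified furin for 7.5, 15 or 30 min.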
# 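Also: purified furin at 1:10 enzyme:substrate in 50 mM HEPES pH 7.5.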
# Chain of furin, P09958 (P09958 whole entry): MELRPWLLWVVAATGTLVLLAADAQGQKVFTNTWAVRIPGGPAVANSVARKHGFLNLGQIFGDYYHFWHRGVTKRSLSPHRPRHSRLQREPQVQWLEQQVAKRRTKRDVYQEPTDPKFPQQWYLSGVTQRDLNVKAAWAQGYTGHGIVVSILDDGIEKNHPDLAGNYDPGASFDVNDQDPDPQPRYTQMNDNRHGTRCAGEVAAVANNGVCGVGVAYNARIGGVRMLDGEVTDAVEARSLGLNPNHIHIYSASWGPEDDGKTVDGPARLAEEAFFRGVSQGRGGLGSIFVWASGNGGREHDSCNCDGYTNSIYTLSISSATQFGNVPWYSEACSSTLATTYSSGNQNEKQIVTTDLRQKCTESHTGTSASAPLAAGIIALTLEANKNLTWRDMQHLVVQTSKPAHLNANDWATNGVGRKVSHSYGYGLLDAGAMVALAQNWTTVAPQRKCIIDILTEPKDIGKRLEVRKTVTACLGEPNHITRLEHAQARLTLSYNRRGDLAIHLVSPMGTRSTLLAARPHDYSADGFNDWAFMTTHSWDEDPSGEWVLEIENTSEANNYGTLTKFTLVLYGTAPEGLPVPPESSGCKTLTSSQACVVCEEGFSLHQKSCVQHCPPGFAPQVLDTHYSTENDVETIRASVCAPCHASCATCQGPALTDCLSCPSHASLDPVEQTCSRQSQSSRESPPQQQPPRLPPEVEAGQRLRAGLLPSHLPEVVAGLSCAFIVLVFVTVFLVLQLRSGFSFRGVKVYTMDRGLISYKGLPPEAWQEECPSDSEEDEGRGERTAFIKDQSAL
Sequence,furin cleavage Z-score (7.5 min),furin cleavage Z-score (15 min),furin cleavage Z-score (30 min)
CATCGFADLMAGNASASA [HC224],-0.244 (inactive),-0.821 (inactive),-0.0608 (inactive)
CATWLKAKLMAGNASASA [HC1157],3.1,1.6,3.5 (active)
CANILRKARSAGNASASA [FS-366],9.27 (active),9.75 (active),7.85 (active)
CANNARAARSAGNASASA [FS-1547],5.1 (active),5 (active),5.02 (active)
CALWARMILMAGNASASA [HC1580],-0.179 (inactive),-0.799 (inactive),-1.16 (inactive)
CATLLRAARSAGNASASA [FS-1659],4.67 (active),4.38 (active),3.86 (active)
CATTPCSGQWAGNASASA [HC1922],-0.163 (inactive),-0.899 (inactive),-0.665 (inactive)
CAVYTFYGMWAGNASASA [HC554],-0.934 (inactive),-0.697 (inactive),-0.425 (inactive)
CASTPCSWHLAGNASASA [HC2528],1.37,0.165 (inactive),-0.0279 (inactive)
CASTPCSAQLAGNASASA [HC2562],-1.59 (inactive),0.487 (inactive),0.259 (inactive)
CAEGEVPCHRAGNASASA [HC2456],1.8,1.4,0.687 (inactive)
CAGLYHVTNDAGNASASA [HC260],0.615 (inactive),-1.34 (inactive),-0.664 (inactive)
CATLGFGAYMAGNASASA [HC791],0.163 (inactive),-1.28 (inactive),0.49 (inactive)
CARVCRCARAAGNASASA [FS-3116],5.97 (active),5.83 (active),6.08 (active)
CARSRREASGAGNASASA [FS-2311],3.7 (active),2.31,2.33
CASSSRDPRAAGNASASA [FS-1573],-1.14 (inactive),0.526 (inactive),1.07
CAKPAKSARSAGNASASA [FS-811],-0.364 (inactive),-0.316 (inactive),0.253 (inactive)
CAQPARSVRLAGNASASA [FS-1389],-0.0259 (inactive),0.85 (inactive),0.452 (inactive)
CARSRRPADTAGNASASA [FS-3210],-0.916 (inactive),-0.606 (inactive),-2.54 (inactive)
CARARRDPRAAGNASASA [FS-2643],9.64 (active),9.59 (active),9.18 (active)
CAKSARSVRAAGNASASA [FS-1673],6.74 (active),6.73 (active),7 (active)
CAVQPEKGGRAGNASASA [HC1444],-2.15 (inactive),-2.12 (inactive),-0.412 (inactive)
CADAMEECSQAGNASASA [HC1803],-1.34 (inactive),0.113 (inactive),-0.929 (inactive)
